A selection: hits, their analogues and other compounds. The true share with any hit is near 3.4%.
MEKK2wt PB1 HTS: raises or lowers MEK5 binding to wildtype human MEKK2 PB1 domain; bead flow cytometry, Alexa488-MEK5 binding to MEKK2 WT; actives lie on both sides; binding response (% of control), % at 10 µM; hit rate 1.1% among 290,000; in the data active = binding response below about 67% or above about 130%
MEKK2 mut-MEK5: signal of MEK5 binding to mutant human MEKK2 PB1 domain. bead flow cytometry, Alexa488-MEK5 binding to MEKK2 mutant. percent response, % at 10 µM. hit rate 0.35% among 290,000. AID 1530; in the data active = percent response above about 24%, passing the limit was not always enough
MEKK3 PB1 HTS: MEKK3-MEK5 PB1 interaction, increase or decrease; binding response (% of control), % at 10 µM; Q99759; AID 1529; bead-based flow cytometry, Alexa488-MEK5 binding to MEKK3; actives lie on both sides; 0 = blocked by unlabeled MEK5, 100 = vehicle; hit rate 1.4% among 290,000;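 active = binding response more than 3 SD above or below the average of its plate-row segment, actives on both sides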;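 also: Alexa488 bead fluorescence after subtracting the streptavidin-only scavenger bead signal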
NTR1 ag: agonists of human neurotensin receptor NTR1 | P30989 | hit rate 0.17% among 330,000 | AID 493036 | NTR1-U2OS beta-arrestin-GFP spot imaging, agonist mode | activation, % at 20 µM;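 active = activation at or above 40% of the spot to cytoplasm intensity ratio, with at least 20 cells analyzed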;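 also: 0% = DMSO without peptide and 100% = 100 nM NTR1 peptide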
TMEM16A act: activates or potentiates the mouse TMEM16A chloride channel. Q8BHY3. HEK293 TMEM16A/YFP-H148Q/I152L, iodide quench fluorescence; hits give low values. B-score at 10 µM. hit rate 0.3% among 340,000. AID 623877;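 active = fluorescence-ratio B-score plate-corrected deviation score at least 3 library SD below zero, with starting fluorescence score within 5 deviations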;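 also: channel opened by trigger with iodide after compound preincubation; score built on the fluorescence ratio of max minus min over baseline; more negative score means more quench and so TMEM16A activation or potentiation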
Target sequence (Q8BHY3 whole entry, looked up): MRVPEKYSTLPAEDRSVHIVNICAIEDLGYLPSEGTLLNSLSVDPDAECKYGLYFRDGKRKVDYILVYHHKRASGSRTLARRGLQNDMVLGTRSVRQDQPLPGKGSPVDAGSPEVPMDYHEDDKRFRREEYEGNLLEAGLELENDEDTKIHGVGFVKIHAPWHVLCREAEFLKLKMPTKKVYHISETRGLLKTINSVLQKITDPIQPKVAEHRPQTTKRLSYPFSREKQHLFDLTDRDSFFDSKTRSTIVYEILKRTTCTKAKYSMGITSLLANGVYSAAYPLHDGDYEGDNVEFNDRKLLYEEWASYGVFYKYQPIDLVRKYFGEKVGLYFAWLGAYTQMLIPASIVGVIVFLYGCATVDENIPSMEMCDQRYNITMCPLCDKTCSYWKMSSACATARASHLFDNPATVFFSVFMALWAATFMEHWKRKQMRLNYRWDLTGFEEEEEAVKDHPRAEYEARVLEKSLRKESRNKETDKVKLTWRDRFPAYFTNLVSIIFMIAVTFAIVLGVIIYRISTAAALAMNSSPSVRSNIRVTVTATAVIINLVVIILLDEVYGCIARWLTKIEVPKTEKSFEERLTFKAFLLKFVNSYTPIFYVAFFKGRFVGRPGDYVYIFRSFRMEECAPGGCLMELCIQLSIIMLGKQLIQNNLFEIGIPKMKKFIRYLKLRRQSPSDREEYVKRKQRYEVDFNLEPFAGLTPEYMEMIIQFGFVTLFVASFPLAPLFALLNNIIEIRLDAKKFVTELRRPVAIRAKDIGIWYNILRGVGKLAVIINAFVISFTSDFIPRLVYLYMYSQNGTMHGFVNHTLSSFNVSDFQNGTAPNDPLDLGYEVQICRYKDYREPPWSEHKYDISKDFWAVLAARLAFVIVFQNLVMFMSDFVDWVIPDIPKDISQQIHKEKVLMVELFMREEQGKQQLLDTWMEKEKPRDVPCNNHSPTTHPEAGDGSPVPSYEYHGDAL
ANO1 block: blocks the mouse calcium-activated chloride channel TMEM16A. hit rate 1.2% among 310,000. Q8BHY3. HEK293 TMEM16A/YFP iodide influx fluorescence, ionomycin. normalized B-score (activity score, 25-100; higher = stronger inhibition) at 10 µM. AID 588511;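 active = ratio plate-corrected score three or more library SD toward inhibition, starting fluorescence score within five deviations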;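 also: score derived from kinetic fluorescence span divided by baseline fluorescence per well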
Active calls of the source: *; i = inactive; · = no result given; [ ] = dose if it differs, or a comment.

SMILES	MEKK2wt PB1 HTS	MEKK2 mut-MEK5	MEKK3 PB1 HTS	NTR1 ag	TMEM16A act	ANO1 block
O=C(Nc1ncc([N+](=O)[O-])s1)c1cccc([N+](=O)[O-])c1	99	1	95	2	-4.6*	100*
Cc1cc(NC(=O)COC(=O)CCNS(=O)(=O)c2ccccc2)n(-c2ccccc2)n1	·	·	·	0	i	i
COc1ccc(CN(C)CC(=O)Nc2sc3c(c2C#N)CCC3)c(OC)c1	93	-7	96	4	i	i
COc1ccc(Nc2ncnc3sccc23)cc1OC	101	12	102	1	·	i
Cc1cc(NC(=O)c2ccc(S(=O)(=O)N3CCCC3)cc2)nc2c1c(=O)oc1ccccc12	94	-9	89	·	-14*	·
NC(=O)C1=C(c2ccccc2)c2ccccc2C1=O	·	·	·	·	-6.3*	·
CCOC(=O)C1(CCCCCCOc2ccc(Cl)cc2)CO1 (centres undefined)	104	3	103	-1	·	25*
Cc1c(C(C)C)c(=O)n(-c2ccc(S(=O)(=O)NCc3ccccc3)cc2)n1C	101	-1	101	1	i	25*
CC1(C)CC(=O)C(C(c2ccncc2)C2C(=O)CC(C)(C)CC2=O)C(=O)C1	106	6	102	0	-14*	i
Cc1cc(NC(=O)CSc2nnc(C)o2)no1	104	2	104	0	i	i
COc1cccc(/C=C2/Sc3ccc(C(=O)NCCN4CCCCCC4)cc3NC2=O)c1	280*	71*	112	21	i	i
CCCn1c(=S)[nH]c2cc(C(=O)N(CCO)Cc3ccccc3)ccc2c1=O	98	0	99	2	i	i
Cc1ccc(S(=O)(=O)N2CCC(=O)N(C(COCc3ccc(Cl)cc3)Cc3ccccc3)CC2)cc1 (centres undefined)	97	-2	96	7	-25*	i
N#Cc1c(C(F)(F)F)cc(-c2ccccc2Cl)[nH]c1=O	89	-8	95	2	i	100*
COc1ccc(NC(=S)N2CCN(S(=O)(=O)c3ccc(F)cc3)CC2)cc1	103	-2	100	0	i	i
C(=C1/CCCC2=C1Nc1ncnn1C2c1ccccc1)/c1ccccc1 (centres undefined)	99	0	100	73*	·	i
COc1cc2c(cc1OC)CN(C(=O)C1CCCN1S(=O)(=O)c1ccc(C)cc1)CC2 (centres undefined)	106	3	104	-1	i	i
NNc1nc2sc3c(c2c(=O)n1Cc1ccccc1)CCC3	118	20	124	1	i	i
CCC(=O)Nc1nnc(SCCOC)s1	112	3	109	-1	i	25*
O=C(CCN1C(=O)c2ccccc2S1(=O)=O)NCc1ccc(F)cc1	·	·	·	2	i	·
CC(C)(C)NC(=O)Cn1nnc(-c2ccc(OCc3c(F)cccc3Cl)cc2)n1	120	7	109	6	i	i
O=C(Nc1ccccc1)c1ccccc1NS(=O)(=O)c1ccc(Cl)s1	104	3	103	3	i	100*
Cc1nc(Nc2ccccc2)sc1C(=O)c1ccccc1	100	-5	97	5	i	i
C/C(=N\OCC(=O)Nc1ccc(F)c(F)c1F)c1cc2ccccc2o1	101	7	97	2	i	i
Cc1cccc2sc(NNC(=O)c3ccc(S(=O)(=O)N4CCCC(C)C4)cc3)nc12 (centres undefined)	90	-7	96	·	i	25*
SMILES	MEKK2wt PB1 HTS	MEKK2 mut-MEK5	MEKK3 PB1 HTS	NTR1 ag	TMEM16A act	ANO1 block
C/C(CS(=O)(=O)c1ccc(Cl)c(Cl)c1)=N/NC(N)=S	103	-3	99	-2	-8.5*	i
CC(C)(C)NS(=O)(=O)c1ccc(CCC(=O)N2CCCC2)cc1	107	-1	109	1	i	i
Clc1ccc(C(c2nnnn2C2CCCC2)N2CCN(c3nc4ccccc4s3)CC2)cc1 (centres undefined)	101	-2	105	-1	-12*	i
CCCc1cc(-c2n[nH]c(C)c2-c2ccc(C(=O)OCC)o2)c(O)cc1O	104	7	105	6	i	i
COc1cc(/C=C/C(=O)OCC(=O)N(CC(C)C)c2c(N)n(Cc3ccccc3)c(=O)[nH]c2=O)ccc1O	·	·	·	·	-22*	·
COc1ccc(C(=O)c2cnc3ccccc3c2-c2ccccc2)cc1	95	-3	102	10	i	i
Cc1cc(C)c2cc(CN(CCCO)S(=O)(=O)c3ccccc3F)c(=O)[nH]c2c1	101	1	99	3	i	i
NC(=O)c1ccc(NC(=O)CSc2nc3ccccc3c(=O)n2CCCN2CCOCC2)cc1	·	·	·	10	i	·
COc1ccc(CC(=O)Nc2cccc(-c3nnc(-c4ccc(C)cc4)o3)c2)cc1OC	105	4	105	14	i	25*
CCC(=O)c1ccc(OCC(O)CN(CCc2ccccc2)Cc2ccccc2)cc1 (centres undefined)	126	11	111	6	i	100*
CN(CCCCCNC(=O)/C=N/O)Cc1ccccc1	115	14	101	·	·	·
O=C(COc1ccc(Cl)cc1Cl)NC(=S)Nc1ccccc1C(=O)O	101	-7	96	-1	·	25*
COC(=O)c1scc(C)c1NC(=O)C(Cl)c1ccccc1 (centres undefined)	104	3	104	0	i	i
COc1ccc(-c2sc(C(=O)c3ccc(Cl)cc3Cl)cc2CC(=O)O)cc1	106	9	108	2	i	i
O=S(=O)(CCN1CCN(c2ccccc2O)CC1)c1cc(Cl)ccc1Cl	·	·	·	0	i	·
O=C(CN1C(=O)c2ccccc2S1(=O)=O)NCc1ccc(F)cc1	94	-6	72*[inhibitor]	1	i	i
CCCc1cc(-c2nc(N)ncc2-c2ccc3c(c2)OCCCO3)c(O)cc1OC	108	12	111	49*	i	i
Cc1ccc(-c2sc(-c3ccccc3)nc2CC(=O)Nc2ccccc2F)cc1	110	4	113	-1	i	i
CCOC(=O)N1CCN(C(=O)c2ccc3c(=O)n(Cc4ccc(Cl)cc4)c(=S)[nH]c3c2)CC1	·	·	·	14	i	i
O=C(Nc1cc2c3c(c1)CC(=O)N3CCC2)c1ccccc1Br	·	·	·	0	i	i
COc1ccc(NC(=O)Cn2c3ccccc3c3nc4n(c(=O)c32)CCS4)cc1OC	104	-2	104	0	-54*	i
CN(C)c1ccc2cc(S(=O)(=O)O)cc(O)c2c1	·	·	·	·	i	·
CCC(C)(C)C1CCC2(CC1)NC(CO)(CO)CO2 (centres undefined)	101	4	110	-1	-4.9*	i

Assay outcomes as filed in PubChem BioAssay.
